Compound activity as filed in PubChem BioAssay.
A selection: hits, their analogues and other compounds. The true share with any hit is near 2.4%.
POLI inh: blocks human DNA polymerase iota activity | Q9UNA4 | Pol iota fluorescent replication assay, 10 min | Potency, µM (highest dose often 115 µM), for inactives: top-dose activity, negative = inhibition, most hits filed as inhibitors | hit rate 1% among 390,000 | AID 588590
Target sequence (Q9UNA4 whole entry, looked up): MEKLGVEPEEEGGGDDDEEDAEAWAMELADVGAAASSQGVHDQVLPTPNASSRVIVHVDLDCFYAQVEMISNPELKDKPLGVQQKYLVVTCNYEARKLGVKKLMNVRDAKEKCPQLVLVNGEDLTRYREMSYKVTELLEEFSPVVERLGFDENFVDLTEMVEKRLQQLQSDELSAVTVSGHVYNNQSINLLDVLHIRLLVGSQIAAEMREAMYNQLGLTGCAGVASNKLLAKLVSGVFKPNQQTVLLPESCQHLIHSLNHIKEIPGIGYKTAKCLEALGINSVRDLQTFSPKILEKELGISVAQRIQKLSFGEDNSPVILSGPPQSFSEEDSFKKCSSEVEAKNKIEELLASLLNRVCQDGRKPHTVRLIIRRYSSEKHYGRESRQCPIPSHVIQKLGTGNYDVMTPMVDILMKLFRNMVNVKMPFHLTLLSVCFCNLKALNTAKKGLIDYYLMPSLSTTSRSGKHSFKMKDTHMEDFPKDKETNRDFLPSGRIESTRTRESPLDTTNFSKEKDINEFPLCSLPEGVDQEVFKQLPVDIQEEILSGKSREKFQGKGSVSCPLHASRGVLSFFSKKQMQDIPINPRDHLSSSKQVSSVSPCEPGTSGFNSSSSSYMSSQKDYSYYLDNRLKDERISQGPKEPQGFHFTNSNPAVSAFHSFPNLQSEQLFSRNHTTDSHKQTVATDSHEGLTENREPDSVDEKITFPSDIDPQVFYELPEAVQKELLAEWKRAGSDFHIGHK
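Fluorescent replication assay read twice, at 0 min and 10 min after adding 50 nM (final) substrate. Enzyme (10 nM) and compounds were first incubated 15 min at room temperature; enzyme-free buffer wells were negative controls.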
WRN helicase inh: WRN helicase (human) inhibition; Q14191; Potency, µM (doses to about 114 µM), without a hit: top-dose activity change, negative = inhibition, most hits filed as inhibitors; AID 651768; hit rate 0.46% among 360,000; WRN helicase unwinding, fluorescent forked duplex, kinetic; note: % is set by controls: 0 for no effect and ±100 for the full control effect; nearly all actives have a fitted effect of over 55% in size
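Fluorescence dequenching readout, ex 525 nm/em 598 nm, kinetic mode: forked duplex DNA (100 nM final) with adjacent fluorophore and quencher unwound by WRN (20 nM final) with 2 mM ATP. Compound preincubation 15 min, room temperature.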
POLH inh: inhibitors of human DNA polymerase eta | hit rate 1.2% among 390,000 | Potency, µM (top dose mostly 114 µM), inactives show at the highest dose activity change, negative = inhibition, actives largely listed as inhibitors | Q9Y253 | AID 588591 | recombinant Pol eta, fluorescent DNA replication assay; note: % is set by controls: 0 for no effect and ±100 for the full control effect
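Pol eta (10 nM) was preincubated with compounds for 15 min at room temperature, after which fluorescent replication substrate (50 nM final) was added to start the reaction. Fluorescence was read kinetically at 0 and 10 min.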
Pol kappa inh: DNA polymerase kappa (human) inhibition. Q9UBT6. purified Pol kappa, fluorescent DNA synthesis assay, 10 min. Potency, µM (series often up to 107 µM), for inactives: top-dose activity, negative = inhibition, most hits filed as inhibitors. hit rate 0.53% among 400,000. AID 588579; note: % is set by controls: 0 for no effect and ±100 for the full control effect
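First, compounds were pin-transferred onto 10 nM Pol kappa. After 15 min at room temperature, substrate was added to 50 nM final. Fluorescence was then measured kinetically at 0 and 10 min.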
FEN1 inhibitor: human FEN1 inhibition. P39748. Recombinant FEN1 flap cleavage, fluorescence, 15 min. Potency, µM (top dose mostly 114 µM), for inactives: at the highest dose activity change, negative = inhibition, hits mostly inhibitors. hit rate 0.35% among 390,000. AID 588795; note: % is set by controls: 0 for no effect and ±100 for the full control effect; nearly all actives have a fitted effect of over 65% in size
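Compounds are tested as a concentration series against 10 nM FEN1; after a 15 min room-temperature preincubation, 50 nM substrate starts cleavage, with plate reads at 0 and 15 min. Normalized responses are fitted by a Hill equation.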
Pol beta inh: DNA polymerase beta (human) inhibition; Pol beta primer extension/strand displacement, fluorescence kinetic; hit rate 1.3% among 340,000; Potency, µM (highest dose often 114 µM), for the others: at the top dose activity change, negative = inhibition, usual class: inhibitors; P06746; note: % is set by controls: 0 for no effect and ±100 for the full control effect
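Homogeneous kinetic assay of primer extension and strand displacement by 10 nM Pol beta, preincubated 15 min at room temperature with compound before 50 nM substrate (final) was added. Read at 0 and 10 min; four-parameter Hill fit.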
Starred values were filed as active, the others as inactive; ? = inconclusive; . = no result given; [ ] = remark or other dose. Calls come from the whole dose curve; as a rule, active = well fitted curve in the direction sought with a large enough effect; inconclusive = small, poorly fitted or top-dose-only effect, or another doubt; inactive = no such curve, though single readings can be large; an effect the other way counts as inactive or inconclusive. Potency is the fitted concentration of half-maximal effect.

SMILES	POLI inh	WRN helicase inh	POLH inh	Pol kappa inh	FEN1 inhibitor	Pol beta inh
COc1cccc(NC(=O)COC(=O)c2ccc(S(=O)(=O)NCc3ccco3)cc2)c1	?	-15.4%[57.1 µM]	8.91µM*	?	14.2%	?
Nc1ncnc2oc(-c3ccoc3)c(-c3ccco3)c12	11.2µM*	.	.	20µM*	17.8µM*	.
CCOc1ccc(-n2c(=S)sc3c(=O)[nH]c(SCC(=O)NCc4ccco4)nc32)cc1	?	-24.3%	56.2µM*	-32.0%	9.0%	35.5µM*
Cc1ccccc1OCC(=O)OCc1cc(=O)n2nc(-c3cccs3)sc2n1	?	.	-14.8%	-20.9%	2.0%	?
O=[N+]([O-])c1ccc(-c2cc(-c3ccc(Cl)cc3)n[nH]2)cc1	-27.7%	100µM*	?	-9.8%	-3.3%	?
COc1cc([C@@H]2OC[C@@H]3[C@H]2CO[C@@H]3c2ccc3c(c2)OCO3)ccc1O	-1.1%	3.0%	-9.5%	-5.0%	-17.1%	.
CCOc1ccc(CNCc2c(C(=O)O)c(C)n(Cc3ccc(C)cc3)c2C)cc1	13.8%	.	-10.7%	-2.5%	-1.2%	26.5%
O=C(COC(=O)c1ccc(S(=O)(=O)N2CCCCC2)cc1)NCc1ccco1	?	2.8%[11.6 µM]	?	?	-2.3%	39.8µM*
O=C(COc1ccc(S(=O)(=O)N2CCCC2)cc1)NCc1ccco1	?	-15.7%	?	-29.3%	6.8%	?
CCOC(=O)Cc1csc(NC(=O)c2sc3nc4c(C)cc(C)cc4cc3c2N)n1	50.1µM*	-8.0%[11.6 µM]	?	-19.9%	-24.1%	31.6µM*
O=C(NNC(=O)c1ccccc1Br)c1ccc(Cl)c(Cl)c1	13.7%	-2.1%	-7.5%	-6.6%	2.6%	1.0%
CC(=O)Nc1cccc(/C(C)=N/NC(=O)c2ccc(O)cc2)c1	?	-6.1%	-10.7%	3.1%	-18.9%	0.2%
COC(=O)C1CCN(C(=O)COC(=O)c2cc(-c3ccccc3)nc3ccc(OC)cc23)CC1	20µM*	3.4%[11.6 µM]	39.8µM*	-45.2%	-15.0%	.
COc1ccc2cc(C(=O)N/N=C/c3cc(OC)c(OC)c(OC)c3)[nH]c2c1	?	-10.7%[11.6 µM]	?	-52.7%	?	10µM*
Cc1noc(C)c1-c1cc(NC2CCNCC2)ncn1	.	.	.	-3.0%[60.1 µM]	.	.
Cc1ccc(NC(=O)CSc2ncc(S(=O)(=O)c3ccc(C(C)C)cc3)c(=O)[nH]2)cc1C	?	.	?	-13.1%	-13.4%	20µM*
COc1ccc(-n2c(=S)[nH]c3cc(C(=O)NCc4ccco4)ccc3c2=O)cc1OC	-7.6%	7.9%	-21.7%	-6.3%	-1.2%	44.9%
O=C(c1ccc2c3n(nc2c1)-c1ccccc1CO3)N1CCOCC1	25.8%	10.3%	-13.8%	11.8%	-2.5%	-13.7%
Cc1nnc(SCC(=O)Nc2nc(-c3ccccc3)cs2)n1N	-6.9%[58.9 µM]	3.3%	-12.6%	-7.7%	-4.6%	29.5%
